Results filed as inconclusive are left out. Calls of active or inactive are those of the source. The calls were made as follows: active = hit-call score of the fitted dose curve at least 0.9, where 1 is the maximum; inconclusive = response in the unintended direction; inactive = score below 0.9.
Test system: guinea pig Atrionatriuretic Peptide Receptor A (ANPA), gene 100135578
Assay: NVS_GPCR_gANPA: NovaScreen (NVS) G Protein-Coupled Receptor Assay for guinea pig Atrionatriuretic Peptide Receptor A (ANPA) (AID 2283291)
Procedure: NVS_GPCR_gANPA is a biochemical, single-readout assay that uses extracted gene-proteins from Guinea pig cerebellar membranes in a tissue-based cell-free assay. Measurements were taken 1 hour after chemical dosing in a 96-well plate.NVS_GPCR_gANPA is one of one assay component(s) measured or calculated from the NVS_GPCR_gANPA assay. It is designed to make measurements of radioligand binding, a form of binding reporter, as detected with scintillation counting signals by Filter-based radiodetection technology.Data from the assay component NVS_GPCR_gANPA was analyzed into 1 assay endpoint. This assay endpoint, NVS_GPCR_gANPA, was analyzed in the positive analysis fitting direction relative to DMSO as the negative control and baseline of activity. Using a type of binding reporter, loss-of-signal activity can be used to understand changes in the binding as they relate to the gene Nppa. Furthermore, this assay endpoint can be referred to as a primary readout, because the performed assay has only produced 1 assay endpoint. To generalize the intended target to other relatable targets, this assay endpoint is annotated to the lyase intended target family, where the subfamily is guanylyl cyclase.
Binding assays used specific radioligands (tritiated, iodinated) with non-radioactive competitive displacement ligands in agonist or antagonist protocols (as indicated) and various reference compounds and inhibitors to titrate specific binding to receptors and transporters. Most enzyme assays (CYPs, kinases, phosphatases, proteases, HDACs) used recombinant protein and specific substrates (fluorescence mostly, some colorimetric and radioactive) and inhibitors, followed by a biochemical separation of substrate and product. All assays for the biochemical HTS were initially run in duplicate at a single concentration (10 uM for CYP450 assays and 25 uM for all others). Assay-chemical combinations meeting a pre-defined threshold (e.g., 30% inhibition and other criteria defined below) were then run in singleton concentration-response format with maximum concentration of 20 uM for CYPs and 50 uM for all others. Each assay was run with positive and negative controls, and concurrent controls on every plate. The follow-up (secondary) screen tested active chemical-pairs in concentration series, as well as a few additional assays not tested in the primary screen, some selected negative inactives, and several cases re-run in the concentration series for confirmatory purposes.

Structure (SMILES)	outcome	AC50
Oc1ccc2c(c1)OC[C@@H](N1CCC(O)(c3ccc(F)cc3)CC1)[C@H]2O	inactive	–
CCc1cccc(CC)c1N	inactive	–
Cc1nccn1-c1ccc(Sc2cccc(C3(C(N)=O)CCOCC3)c2)cc1	inactive	–
COCC(C)O (stereo not given)	inactive	–
Clc1cc(Cl)c(Cl)cc1Cl	inactive	–
CC(=O)c1ccccc1	inactive	–
CC(C)(c1cc(Br)c(O)c(Br)c1)c1cc(Br)c(O)c(Br)c1	inactive	–
CN(C[C@@H](CC[N+]12CCC(C3CCCCC3)(CC1)CC2)c1ccc(Cl)c(Cl)c1)C(=O)c1cc(C(F)(F)F)cc(C(F)(F)F)c1	–	42.3 µM (active)
CCCCCCCCCCCCCCCCO	inactive	–
COCc1nnc(-c2ccc[n+]([O-])c2)n1-c1c(Cl)c(Cl)cc2[nH]c(=O)c(=O)[nH]c12	inactive	–
CCCCCCCCCC	inactive	–
CC(C)(C)c1ccccc1	inactive	–
O=C(OCCCCCCOC(=O)c1ccccc1)c1ccccc1	inactive	–
Cc1cc(C)c(O)c(C)c1	inactive	–
CCCCCCC(C)OC(=O)COc1nc(F)c(Cl)c(N)c1Cl (stereo not given)	inactive	–
